Tb PFK inh = blocks T. brucei phosphofructokinase. O15648. T. brucei PFK, ADP-Glo luminescence. Potency, µM (top dose mostly 57.5 µM), without a hit: top-dose activity, negative = inhibition, usual class: inhibitors. 330,000 compounds, 0.17% hits. AID 485367;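 note: 0% = uninhibited 1x PFK enzyme wells and -100% = no-enzyme wells; nearly all actives have a fitted effect of over 60% in size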
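ADP-Glo luminescence quantified ADP after 45 min at room temperature, with 1.25 nM T. brucei PFK, 0.1 mM ATP and 0.5 mM fructose-6-phosphate in pH 8.0 TEA buffer. qHTS titrations up to 57 µM; curves classified by quality.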
A-T KAP1 phos = potential ataxia-telangiectasia treatments restoring KAP-1 phosphorylation | Potency, µM (doses to about 57.5 µM), for inactives: top-dose activation, most hits filed as activators | 320,000 compounds, 0.19% hits | F2112 A-T fibroblasts, KAP-1 phosphorylation AlphaLISA; neocarzinostatin DNA damage 30 min before lysis; note: % of control where 0% means no effect; nearly all actives have a fitted effect of over 45% in size
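hTERT-immortalized A-T patient fibroblasts (F2112), 500 cells/well in OPTI-MEM, 1% FBS, got compounds for 60 min, then NCS for 30 min at 37C. Lysates were then assayed for phospho-KAP-1 by AlphaLISA (anti-pKAP1 donor, anti-KAP1 acceptor beads), 6 hr at 25C.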
GCN5L2 inh = blocks human GCN5L2 histone acetyltransferase | 390,000 compounds, 0.21% hits | GCN5L2 HAT assay, ThioGlo1 CoA-SH fluorescence | Potency, µM (series often up to 58.9 µM), inactives show at the top dose activity change, negative = inhibition, hits mostly inhibitors | Q92830; note: % is set by controls: 0 for no effect and ±100 for the full control effect
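qHTS, 1536-well. 20nM enzyme, pH 7.5 HEPES/EDTA/Tween-20 buffer; 15 min compound preinc., RT. Start: 75uM H3(1-25), 70uM AcCoA, 50uM ThioGlo1. Read Ex340/Em540 at t=0 (autofluorescence flag) and t=20 min.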
S-ASM inh = inhibitors of human secretory acid sphingomyelinase | 340,000 compounds, 0.006% hits | P17405 | Potency, µM (top dose mostly 57.5 µM), for the others: top-dose activity change, negative = inhibition, actives largely listed as inhibitors | placental ASM, HMU-PC fluorogenic substrate, 60 min
Target sequence (P17405 47-631 limits assumed): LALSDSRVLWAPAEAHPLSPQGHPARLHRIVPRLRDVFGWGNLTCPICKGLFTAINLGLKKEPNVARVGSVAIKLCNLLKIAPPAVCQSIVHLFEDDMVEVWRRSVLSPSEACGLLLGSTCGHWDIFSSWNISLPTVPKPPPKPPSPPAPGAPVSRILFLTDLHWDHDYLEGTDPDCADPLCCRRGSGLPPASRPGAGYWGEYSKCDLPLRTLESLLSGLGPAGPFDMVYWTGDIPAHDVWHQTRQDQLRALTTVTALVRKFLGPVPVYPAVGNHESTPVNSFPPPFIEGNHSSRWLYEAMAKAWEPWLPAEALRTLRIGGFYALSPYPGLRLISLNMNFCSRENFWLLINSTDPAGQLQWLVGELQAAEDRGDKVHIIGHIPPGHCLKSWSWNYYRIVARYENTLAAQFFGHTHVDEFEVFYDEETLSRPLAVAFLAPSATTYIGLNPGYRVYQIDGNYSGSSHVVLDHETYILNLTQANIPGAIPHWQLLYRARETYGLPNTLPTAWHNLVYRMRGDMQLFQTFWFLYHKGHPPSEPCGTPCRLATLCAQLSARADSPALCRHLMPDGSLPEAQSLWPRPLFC
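HMU-PC0 cleavage (9 uM final) by human placental ASM, 60 min at 37 °C following 10 min compound exposure at RT; stopped at pH 10, fluorescence Ex 386/Em 447 nm.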
p53 reactivator = mutant p53 re-activation in reporter cells; H1299 p53-A138V BP100-luciferase reporter, luminescence, 24 h; Potency, µM (highest dose often 92.2 µM), without a hit: at the top dose activity change, positive = activation, hits mostly activators; 320,000 compounds, 0.063% hits; AID 504706; note: % of control where 0% means no effect; nearly all actives have a fitted effect of over 45% in size
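p53-null H1299 cells stably carrying temperature-sensitive p53-A138V and a BP100-luciferase reporter were pinned with compounds (4-point, 1:5 series) and held 24 hrs at 37 deg C. Luminescence was read 10 min after detection reagent.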
ERG Ets-DNA blk = blocks human ERG Ets domain binding to DNA. P11308. fluorescence polarization, His-ERG Ets domain / labelled DNA. Potency, µM (highest dose often 76.9 µM), for inactives: at the highest dose FP activity, negative = inhibition, usual class: inhibitors. 370,000 compounds, 0.028% hits. AID 624246; active = well fitted inhibition curve with a large enough effect in the polarisation, with a control signal flat; inconclusive = small, poorly fitted or top-dose-only effect, or effect the other way, or a change in a side signal; inactive = no such curve, though single readings can be large or run the other way; the % refers to the polarisation;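 note: polarization taken with two DNA probes labelled with fluorescein and Texas red; % of control where 0% means no effect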
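His-tagged ERG Ets domain (1 uM in the protein solution; 300mM KCl, 50mM Tris-HCl, 1mM EDTA, 1mM DTT, pH 7.5) received compound, then a probe mix of 5 nM fluorescein-DNA and 100nM Texas-615-DNA. Fluorescence polarization was read for both dyes.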
* = called active by the depositor; i = inactive; ? = inconclusive; / = not tested or not shown; ! = not active in a repeat; [ ] = another dose, or the depositor's remark. A selection: hits, their analogues and other compounds. The true share with any hit is near 0.55%. Unless noted, calls come from the whole dose curve; as a rule, active = well fitted curve in the direction sought with a large enough effect; inconclusive = small, poorly fitted or top-dose-only effect, or another doubt; inactive = no such curve, though single readings can be large; an effect the other way counts as inactive or inconclusive. Potency is the fitted concentration of half-maximal effect.

SMILES	Tb PFK inh	A-T KAP1 phos	GCN5L2 inh	S-ASM inh	p53 reactivator	ERG Ets-DNA blk
Cc1ccc(C(c2nnnn2C2CCCCC2)N2CCN3CCCC3C2)cc1 (stereo unspecified)	-2%	12%	0.89µM*	3%	-7%	-5%
Cc1cc(NC(=O)/C=C/c2ccco2)ccc1NC(=O)c1ccccc1	1%	5%	3.2µM*	0%	-1%	-6%
COc1ccc(-c2cc(C(=O)Nc3cccc(Cl)c3)no2)cc1	1%	10µM*	2%	3%	?	-3%
CC1CCCc2sc3nc(SCC(=O)c4ccc(Br)cc4)nc(N)c3c21 (stereo unspecified)	/	/	-3%	/	/	10%
Cc1ccc(-c2nc(N)s[n+]2-c2ccccc2)cc1	?	1%	6.3µM*	2%	17%	5%
Cc1cc(C)c2c(=O)cc(C(=O)NCc3ccccc3)oc2c1	9%	35µM*	18%	4%	-6%	-16%
CSc1nc(N2CCOCC2)nc2ccc(C)cc12	-18%	28µM*	-7%	i	10%	4%
NC(=S)N/N=C/c1ccc2c(c1)OCCO2	4%	-1%	-18%	0%	10%	-5%
C(=N\Nc1nc2ccccc2[nH]1)/c1c[nH]c2ccccc12	0%	9%	-5%	?	25µM*	9%
Cc1ccc(CN2CCN(C3CCN(C(=O)c4ccccc4)CC3)C(=O)C2=O)cc1	/	/	2%	/	/	2%
CC(C)(C)CC(C)(C)c1ccc(OCC(=O)N/N=C/c2ccc(S(=O)(=O)O)o2)cc1	-4%	0%	3%	4%	-7%	-15%
CC(C)CCOc1ccc(N)cc1	/	/	13%	/	/	/
CCCCn1nc(NC(=O)c2cccs2)c2cc3cc(OC)ccc3nc21	5%	28µM*	-30%	255%	11%	1%
CC(C)Nc1cc(N2CCN(C3CCCCC3)CC2)c2noc3c2c1C(=O)c1ccccc1-3	/	/	0%	/	/	-8%
Cc1ccc(/C(N)=N/OC(=O)c2ccco2)cc1	-3%	1%	-5%	-2%	18µM*	0%
CCOc1ccccc1C(=O)Nc1c(NC)c2ccccc2oc1=O	/	/	-8%	/	/	-2%
Clc1ccc(N=c2ssnc2Cl)nc1	2%	-1%	-1%	-6%	-3%	?
CCOC(=O)c1ccc2c(c1)C1C=CCC1C(C(=O)O)N2 (stereo unspecified)	19µM*	-4%	20µM*	/	2%	/
Fc1ccc(Nc2ccnc(-c3ccc4c(c3)OCO4)n2)cc1	/	/	28µM*	/	/	/
COc1ccccc1-c1cn(-c2ccccc2)c(=S)[nH]1	?	28%	?	4%	?	-4%
Nc1nc(-c2ccc3c(c2)CCCC3)c(CC(=O)O)s1	-19%	-7%	-6%	0%	1%	5%
CC(=O)N[C@@H](Cc1ccc(O)cc1)C(=O)N[C@H](C(=O)N[C@@H](C)C(=O)N[C@H](C#N)CC(=O)O)C(C)C	-12%	4%	-3%	/	/	/
Oc1cccc(NC(=S)N=Nc2c(O)[nH]c3ccccc23)c1	14%	1.3µM*	6%	-12%	26%	10%
CN1CCN(c2ncc3nc(-c4ccccc4)c(=O)n(-c4ccccc4)c3n2)CC1	/	/	22µM*	/	/	/
Cc1c(CC(=O)N2CCN(C(=O)C3COc4ccccc4O3)CC2)c(=O)oc2cc(O)ccc12 (stereo unspecified)	2%	5%	28µM*	i	7%	-4%
SMILES	Tb PFK inh	A-T KAP1 phos	GCN5L2 inh	S-ASM inh	p53 reactivator	ERG Ets-DNA blk
C/C(NC(=O)c1cccc(F)c1)=C1/C(=O)C[C@@H]2[C@H]1C2(C)C	-5%	/	-7%	0%	?	-11%
COc1ccc(C2CC(=O)N3CN(C4CCCCC4)CSC3=C2C#N)cc1 (stereo unspecified)	/	/	25µM*	/	/	2%
Cc1c(N2C(=O)CS/C2=N\N=C\c2ccc(Br)cc2)c(=O)n(-c2ccccc2)n1C	2%	-6%	1.6µM*	-4%	-5%	0%
CC(C)Cn1c(=O)c2ccccc2n2c(CCC(=O)N3CCN(c4ccccc4F)CC3)nnc12	/	/	0%	/	/	1%
C/C(=C\c1ccccc1)CN1CCN(c2ccccc2)CC1	-9%	8%	1%	-1%	2%	2%
C[C@@H](CCc1ccc(O)cc1)NCCc1ccc(O)c(O)c1	/	/	5%[21.4 µM]	/	/	/
O=C(NCCCN1CCN(c2ccc(F)cc2)CC1)C1COc2ccccc2C1 (stereo unspecified)	/	/	-2%	/	/	-1%
O=C(O)C=Cc1ccc(Cn2ccnc2)cc1	/	/	-12%	/	/	/
CC(=O)Nc1cccc(S(C)(=O)=O)c1	1%	11%	1%	2%	7%	20µM*
N#Cc1cccc(N=c2ssnc2Cl)c1	?	-4%	6.3µM*	0%	-2%	-10%
Fc1ccc(CN2CC[C@H]3C=CCc4cccc(c43)C2)cc1	2%	?	-6%	8%	-1%	-4%
Cc1nnsc1NC(=O)OCc1ccc(Cl)cc1Cl	-1%	-1%	11µM*	-2%	-2%	-1%
COc1ccc(-c2cc(C(=O)NCCN3CCOCC3)c3ccccc3n2)cc1	2%	11%	-22%	115%	10%	-9%
O=C1c2ccc(-c3ccc(F)cc3OCc3ccccc3)cc2S(=O)(=O)c2cccc(C(=O)N3CCN(c4ncc(Br)cn4)CC3)c21	-4%	-16%	-3%	0%	9%	-11%
CCCc1ccc(Oc2cc(C)nc(N3CCOCC3)n2)cc1	3%	25µM*	-8%	-2%	9%	7%
COc1ccc(NC(=O)CSc2ccc3c4c(cccc24)C(=O)c2ccccc2-3)cc1	0%	16%	22µM*	-3%	6%	5%
O=C1CN(CC(=O)N2CCOCC2)c2ccccc2O1	0%	28µM*	5%	/	-21%	/
CCn1cc(/C=C(\NC(=O)c2ccccc2Cl)C(=O)N2CCN(C)CC2)c2ccccc21	-1%	-3%	3.2µM*	4%	/	1%
COc1ccccc1CN1CC2(CCN(S(C)(=O)=O)CC2)C1	/	/	-10%	/	/	/
CSc1nc(-c2cccs2)c(C#N)c(=O)[nH]1	3%	-6%	-5%	19%	2%	0%
COc1ccc(C2CC(c3cccs3)=NN2c2ccc(C=O)cc2)cc1 (stereo unspecified)	2%	25µM*	?	i	-2%	/
O=C1/C(=C/c2ccc(O)cc2)COc2ccccc21	-8%	6%	-3%	-11%	40µM*	1%
CCCNC(=O)C1CC(c2cccc(F)c2)=NO1 (stereo unspecified)	1%	10%	0%	-5%	2%	-1%
